Measured values as given in PMC5540273 (PLoS ONE, 2017).

What was measured:
Details in all cases: concentration: 1 μM, replicates: in singlicate; n = 1
YANK2 = test system: T1, YANK2
T1 construct: gene STK32B

YANK3 = test system: T2, YANK3
T2 construct: gene STK32C

YES = test system: T3, YES
T3 construct: gene YES1

YSK1 = test system: T4, YSK1
T4 construct: gene STK25

YSK4 = test system: T5, YSK4
T5 construct: gene MAP3K19

ZAK = test system: ZAK
ZAP70 = test system: ZAP70
p38-alpha = test system: T6, p38-alpha
T6 construct: gene MAPK14

p38-beta = test system: T7, p38-beta
T7 construct: gene MAPK11

p38-delta = test system: p38-delta
p38-gamma = test system: T8, p38-gamma
T8 construct: gene MAPK12
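Note: KINOMEscan kinase panel screen.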

Structure (SMILES)	%Inh (YANK2)	%Inh (YANK3)	%Inh (YES)	%Inh (YSK1)	%Inh (YSK4)	%Inh (ZAK)	%Inh (ZAP70)	%Inh (p38-alpha)	%Inh (p38-beta)	%Inh (p38-delta)	%Inh (p38-gamma)
O=C(Nc1n[nH]c2nc(-c3cccs3)c(Br)cc12)C1CC1 [SB-735297]	11%	0%	8%	0%	95.3%	30%	0%	4%	2%	0%	0%
COc1nccc(-c2c(-c3ccc(F)cc3)ncn2CCCN2CCOCC2)n1 [SB-282852]	0%	0%	0%	0%	0%	11%	31%	81%	62%	0%	46%
Cc1nccc(-c2c(-c3ccc(F)cc3)ncn2CCCN2CCOCC2)n1.Cl [SB-282975]	0%	5%	18%	0%	22%	28%	25%	61%	26%	0%	26%
COC(=O)C(NC(=O)NC1CCN(c2ccnc(Nc3ccc(F)cc3)n2)C1)c1ccccc1 (stereo not shown) [GSK1379712]	0%	0%	0%	14%	32%	0%	4%	12%	0%	37%	23%
Cc1ccccc1Cn1ccn2c(=O)cc(N3CCOCC3)nc12 [GSK2269905]	0%	7%	19%	16%	28%	0%	0%	0%	0%	7%	0%
CC(=O)c1c(C)c2cnc(Nc3ccc(N4CCNCC4)cn3)nc2n(C2CCCC2)c1=O	0%	0%	6%	0%	10%	0%	0%	0%	0%	22%	6%
Nc1ncnc2occ(-c3ccc4c(c3)CCN4C(=O)Cc3cc(F)ccc3F)c12 [GSK2645446]	0%	0%	0%	4%	66%	0%	0%	0%	0%	24%	7%
CC[C@@H]1CO[C@H](C(=O)Nc2ccccc2)CN1c1cc(-c2ccc3c(N)n[nH]c3c2)nc(NC)n1 [GSK2376236]	77%	0%	0%	6%	1%	0%	0%	8%	0%	26%	0%
CC(C)c1ccc(O)cc1Nc1ccnc2ccc(C(F)(F)F)cc12 [GW482059]	2%	0%	0%	0%	73%	9%	0%	0%	0%	1%	0%
COc1cccc(NC(=O)Nc2ccc(C)c(-c3ccc(C(=O)Nc4ccncc4)cc3)c2)c1 [GSK1398474]	0%	10%	12%	4%	24%	50%	0%	6%	0%	28%	27%
Cc1ccc(NC(=O)c2ccc(Cl)cc2)cc1-c1ccc(C(=O)Nc2ccncc2)cc1 [GSK1398467]	10%	17%	18%	0%	40%	17%	6%	65%	29%	27%	0%
CSc1ccc(-c2nc3n(c2-c2ccncc2)CCC3)cc1 [SKF-105561]	6%	0%	7%	0%	7%	3%	0%	51%	7%	0%	30%
COc1ccc(CSc2nnc(-c3ccc4c(c3)CCO4)o2)cc1	0%	0%	0%	0%	0%	0%	0%	0%	0%	23%	0%
Cc1ccc(NC(=O)Nc2ccc(Cl)c(C(F)(F)F)c2)cc1-c1ccc(C(=O)Nc2ccncc2)cc1 [GSK1398470]	0%	10%	7%	0%	72%	59%	0%	95.9%	96.2%	0%	27%
Cc1ccc(NC(=O)Nc2ccc(Cl)cc2)cc1-c1ccc(C(=O)Nc2ccncc2)cc1 [GSK1398472]	4%	0%	17%	15%	56%	64%	7%	72%	34%	42%	23%
Fc1ccc(-c2nc3n(c2-c2ccncc2)CCS3)cc1 [GI98581]	5%	21%	0%	0%	5%	4%	0%	98.4%	14%	14%	0%
COC(=O)c1cccc(NC(=O)NC2CCN(c3ccnc(Nc4ccc(OC)cc4)n3)C2)c1 (stereo not shown) [GSK1379746]	0%	8%	13%	0%	22%	0%	0%	3%	0%	6%	0%
Cc1c(Cn2c(C)c(C)n3c(=O)cc(N4CCOCC4)nc23)cccc1C(F)(F)F [GSK2328680]	0%	0%	7%	14%	0%	16%	0%	21%	0%	33%	0%
O=C1NC(=O)C(c2ccc(Cl)cc2)=C1Nc1ccc(O)cc1 [SB-340867]	0%	0%	0%	8%	10%	22%	0%	0%	0%	0%	0%
COc1ccc(Nc2nccc(NCCNC(=O)Nc3cc(C)ccc3C)n2)cc1 [GSK1379899]	0%	0%	0%	0%	4%	3%	0%	0%	0%	21%	0%
COc1ccc(Nc2nccc(-c3ccc(NC(=O)c4cc5cc(F)ccc5[nH]4)cc3)n2)cc1 [GSK1229496]	0%	0%	0%	0%	8%	6%	0%	4%	0%	43%	1%
COC(=O)c1cccc(NC(=O)NC2CCN(c3ccnc(Nc4ccc(F)cc4)n3)C2)c1 (stereo not shown) [GSK1379725]	0%	0%	8%	0%	8%	2%	0%	0%	0%	51%	0%

Structure (SMILES)	%Inh (YANK2)	%Inh (YANK3)	%Inh (YES)	%Inh (YSK1)	%Inh (YSK4)	%Inh (ZAK)	%Inh (ZAP70)	%Inh (p38-alpha)	%Inh (p38-beta)	%Inh (p38-delta)	%Inh (p38-gamma)
O=C1NC(=O)C(c2ccc(Cl)cc2)=C1Nc1cccc(Cl)c1 [SB-317651]	0%	0%	0%	0%	0%	16%	5%	13%	0%	5%	11%
COc1cc2ncnc(Nc3cccc(Br)c3)c2cc1OC.Cl [GI230329]	0%	13%	3%	4%	63%	12%	0%	47%	0%	46%	66%
CCCCc1nn2ncccc2c1-c1ccnc(NC2CC2)n1 [GW684374]	3%	0%	0%	25%	18%	24%	0%	61%	0%	40%	0%
COc1ccc(Nc2nccc(N3CCC(NC(=O)C(C)c4ccc(Cl)cc4)C3)n2)cc1 (stereo not shown) [GSK1379735]	7%	15%	13%	0%	0%	5%	2%	0%	24%	29%	22%
COc1cccc(C2=C(Nc3cc(Cl)c(O)c(Cl)c3)C(=O)NC2=O)c1 [SB-390767]	0%	4%	19%	0%	30%	0%	0%	0%	0%	39%	0%
Nc1nccc(-c2c(-c3ccc(F)cc3)ncn2C2CCN(Cc3ccccc3)CC2)n1 [SB-219980]	64%	30%	0%	0%	34%	0%	21%	99.7%	18%	0%	0%
Fc1ccc(-c2nc[nH]c2-c2ccncc2)cc1 [SB-217360]	28%	0%	0%	0%	22%	0%	0%	97.9%	21%	0%	39%
CNC(=O)c1ccc(C)c(-n2c(C)cc(OCc3ccc(F)cc3F)c(Br)c2=O)c1	0%	0%	0%	0%	0%	0%	0%		94.5%	0%	0%
Cc1ccc(NC(=O)Nc2ccccc2F)cc1-c1ccc(C(=O)Nc2ccncc2)cc1 [GSK1398477]	12%	16%	26%	3%	86%	60%	0%	36%	12%	36%	0%
CNc1cc(-c2ccc3c(N)n[nH]c3c2)nc(N)n1 [GSK2224810]	8%	0%	0%	6%	58%	0%	0%	23%	0%	38%	0%
COc1ccc(CSc2nnc(-c3ccc4ncsc4c3)o2)cc1C(F)(F)F	11%	0%	0%	11%	70%	0%	11%	0%	10%	0%	0%
CC(=O)c1cccc(NC(=O)NC2CCN(c3ccnc(Nc4ccc(F)cc4)n3)C2)c1 (stereo not shown) [GSK1379710]	0%	6%	0%	0%	20%	9%	0%	30%	0%	14%	3%
CS(=O)(=O)CCNCc1nc(-c2ccc3ncnc(Nc4ccc5c(cnn5Cc5ccccc5)c4)c3c2)cs1.Cl.Cl [GW569716]	0%	0%	21%	0%	36%	0%	0%	4%	0%	18%	0%
Fc1ccc(-c2nn3cccc(F)c3c2-c2ccncc2)cc1 [GW475620]	46%	12%	5%	0%	14%	25%	3%	97.6%	16%	21%	0%
CS(=O)(=O)CCNCc1nc(-c2ccc3ncnc(Nc4ccc(OCc5ccccc5)c(Cl)c4)c3c2)cs1.Cl [GW582764]	0%	40%	7%	0%	30%	5%	0%	0%	0%	37%	0%
Cc1ccc(NC(=O)Nc2ccccc2)cc1-c1ccc(C(=O)Nc2ccncc2)cc1 [GSK1398471]	5%	0%	12%	21%	94.6%	53%	0%	0%	0%	19%	12%
COc1ccc(Nc2nccc(N3CCC(NC(=O)c4cc5ccccc5s4)C3)n2)cc1 (stereo not shown) [GSK1379738]	6%	0%	17%	7%	47%	60%	0%	20%	0%	42%	9%
COc1ccc(Nc2nccc(N3CCC(NC(=O)C(C)c4ccc(Cl)cc4)CC3)n2)cc1 (stereo not shown) [GSK1379812]	2%	1%	0%	0%	0%	0%	0%	1%	0%	27%	2%
Cn1cncc1C(=O)NC1CCN(c2ccnc(Nc3ccc(F)cc3)n2)C1 (stereo not shown) [GSK1379717]	4%	0%	12%	0%	38%	100%	43%	0%	0%	5%	0%
CNc1nc(-c2ccc3c(N)n[nH]c3c2)cc(N2C[C@@H](C(=O)Nc3ccccc3)CC[C@H]2C)n1 [GSK2298859]	89%	32%	2%	0%	17%	0%	0%	22%	0%	0%	0%
CS(=O)(=O)Cc1ccc(Nc2nccc(-c3c(-c4cccc(NC(=O)C5CCCCC5)c4)nn4ncccc34)n2)cc1 [GSK350559]	13%	3%	36%	0%	16%	15%	22%	2%	6%	0%	43%
